Experimental data as given in PubChem BioAssay (EPA / NIEHS).
The source made the active and inactive calls. The calls were made as follows: active = hit-call score of the fitted dose curve at least 0.9, where 1 is the maximum; inactive = score below 0.9.

Key:
[1] = ATG_CRE_CIS: Attagene CIS-FACTORIAL HepG2 Assay for human cAMP Responsive Element (CRE) binding protein 3 (AID 2282926); settings: HepG2 CRE cis-reporter, Attagene multiplexed mRNA; actives raise or lower the signal
Method in brief: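 Endogenous transcription factor activity read via CRE-regulated reporter transcripts in transfected HepG2 cells. After 24 h exposure, RNA was reverse-transcribed, amplified, fluorescently labelled and sized by capillary electrophoresis; gain or loss fitted against DMSO.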

[2] = biological target: CCAAT/enhancer-binding protein beta (Homo sapiens) (UniProt P17676); test: ATG_C_EBP_CIS: Attagene CIS-FACTORIAL HepG2 Assay for human CCAAT/Enhancer Binding Protein (C/EBP) beta (AID 2282927); settings: HepG2 Attagene cis-factorial transcription factor reporter; actives raise or lower the signal
Method in brief: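 HepG2, transient MRTU transfection, 24 h treatment. RT-PCR plus CE fluorescence; DMSO negative control, bidirectional fit.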

[3] = ATG_CMV_CIS: Attagene CIS-FACTORIAL HepG2 Assay for human CMV (Internal Marker) (AID 2282928); settings: HepG2 CMV promoter reporter, transcription factor profiling; actives raise or lower the signal;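 also: endpoint acts as a background internal control marker rather than a target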
Method in brief: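 Reporter transcripts from transfected HepG2 cells are isolated after 24 h of chemical dosing, reverse-transcribed and amplified. Fragments labeled with 6-FAM are cut with HpaI and quantified by capillary electrophoresis; DMSO defines baseline.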

[4] = ATG_DR4_LXR_CIS: Attagene CIS-FACTORIAL HepG2 Assay for human Liver X Receptor (LXR), DR4 submotif (AID 2282929); settings: HepG2 Attagene DR4 cis-reporter, mRNA transcription; actives raise or lower the signal
Method in brief: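 Transiently transfected HepG2 liver cells; cis-regulated reporters; 24 h dosing. RT-PCR plus CE read-out of reporter mRNA. DMSO baseline, bidirectional curve fitting.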

[5] = biological target: Aryl hydrocarbon receptor (Homo sapiens) (UniProt P35869); test: ATG_Ahr_CIS: Attagene CIS-FACTORIAL HepG2 Assay for human Aryl Hydrocarbon Receptor (Ahr) (AID 2282930); settings: HepG2 AhR cis-factorial reporter transcription; actives raise or lower the signal
Method in brief: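 Endogenous factor activity is tracked through cis-promoter reporter units transfected into HepG2 cells. Transcript levels at 24 h are read by fluorescent RT-PCR and capillary electrophoresis, with activity in either direction scored relative to DMSO.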

[6] = ATG_AP_1_CIS: Attagene CIS-FACTORIAL HepG2 Assay for human Activator Protein 1 (AP-1) (AID 2282931); settings: HepG2 Attagene cis-factorial AP-1 reporter mRNA; actives raise or lower the signal
Method in brief: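 We transfected HepG2 cells transiently with a set of cis-regulated reporter transcription units, dosed them for 24 h, and quantified reporter mRNA via RT-PCR and capillary electrophoresis, scoring gain or loss of signal relative to DMSO.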

[7] = ATG_AP_2_CIS: Attagene CIS-FACTORIAL HepG2 Assay for human Activator Protein 2 (AP-2) (AID 2282932); settings: HepG2 AP-2 cis-reporter, Attagene transcription factor profiling; actives raise or lower the signal
Method in brief: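 Read-out: fluorescent reporter mRNA via RT-PCR and capillary electrophoresis, 24 h post-dose in transiently transfected HepG2. Endogenous factors drive cis-promoter reporters; gain or loss of signal fitted bidirectionally against DMSO.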

[8] = ATG_BRE_CIS: Attagene CIS-FACTORIAL HepG2 Assay for human Bone Morphogenetic Protein (BMP) Response Element (BRE) (AID 2282933); settings: HepG2 BMP response element reporter, Attagene transcription factor profiling; actives raise or lower the signal
Method in brief: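 Transient MRTU transfection of human HepG2 liver cells; 24 h compound treatment; total RNA isolated, reverse-transcribed, PCR-amplified, 6-FAM labelled, HpaI-cut, capillary electrophoresis. DMSO = negative control/baseline, bidirectional fit.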

[9] = biological target: Retinoic acid receptor alpha (Homo sapiens) (UniProt P10276); test: ATG_DR5_RAR_CIS: Attagene CIS-FACTORIAL HepG2 Assay for human Retinoic Acid Receptor Alpha (RARE), DR5 submotif (AID 2282934); settings: HepG2 Attagene cis-factorial RARE DR5 reporter, mRNA; actives raise or lower the signal
Method in brief: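 After 24 h of chemical exposure, transiently transfected HepG2 cells were lysed for total RNA; the DR5-regulated reporter transcript was quantified via RT-PCR and capillary electrophoresis, with activity fitted bidirectionally against DMSO.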

[10] = biological target: Transcription factor E2F1 (Homo sapiens) (UniProt Q01094); test: ATG_E2F_CIS: Attagene CIS-FACTORIAL HepG2 Assay for human E2F Transcription Factor 1 (AID 2282935); settings: HepG2 Attagene cis-reporter, E2F reporter RNA transcripts; actives raise or lower the signal
Method in brief: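 Transient MRTU transfection of HepG2; 24 h compound exposure; RNA → oligo(dT) RT → PCR → FAM label → HpaI cut → CE fluorescence. Gain/loss of signal fit against DMSO.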

[11] = ATG_E_Box_CIS: Attagene CIS-FACTORIAL HepG2 Assay for human Enhancer Box (E-box) (AID 2282936); settings: HepG2 E-box cis-reporter transcription, actives raise or lower the signal
Method in brief: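 Transiently transfected HepG2, endogenous TF-driven reporters, 24 h dosing. Readout: RT-PCR plus capillary electrophoresis of fluorescent reporter fragments. Gain or loss of signal fitted bidirectionally against DMSO baseline.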

[12] = ATG_M_61_CIS: Attagene CIS-FACTORIAL HepG2 Assay for M61 Transcription Factor (Internal Marker) (AID 2282937); settings: HepG2 Attagene CIS-FACTORIAL M61 internal marker reporter; actives raise or lower the signal
Method in brief: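 Multiplexed reporter mRNA assay, HepG2 human hepatoma cells, 24 h treatment. Signal: FAM-labelled, HpaI-digested RT-PCR fragments by CE. Fit: bidirectional, baseline DMSO.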

[13] = ATG_EGR_CIS: Attagene CIS-FACTORIAL HepG2 Assay for human Early Growth Response 1 (EGR1) (AID 2282938); settings: HepG2 Attagene CIS-FACTORIAL EGR reporter mRNA; actives raise or lower the signal
Method in brief: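 Multiplexed cis-reporter system in human hepatoma HepG2 cells, transiently transfected. Cells are dosed for 24 h; reporter transcripts are amplified, fluorescently tagged and sized by capillary electrophoresis, with DMSO as negative control.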

[14] = ATG_M_19_CIS: Attagene CIS-FACTORIAL HepG2 Assay for M19 Transcription Factor (Internal Marker) (AID 2282939); settings: HepG2 Attagene CIS-FACTORIAL M19 internal marker reporter; actives raise or lower the signal
Method in brief: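 Transfect HepG2 with MRTU reporter library → dose chemical, 24 h → isolate total RNA, reverse-transcribe with oligo(dT) → PCR, 6-FAM label, HpaI cut (2 h, 37 C) → capillary electrophoresis. Bidirectional fit vs DMSO.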

[15] = ATG_Ets_CIS: Attagene CIS-FACTORIAL HepG2 Assay for human Erythroblast Transformation Specific (ETS) (AID 2282941); settings: HepG2 ETS cis-reporter transcription, actives raise or lower the signal
Method in brief: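 Bidirectional fit versus DMSO of reporter mRNA signal, detected by RT-PCR and capillary electrophoresis in HepG2 cells transiently transfected with cis-element reporters and dosed 24 h.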

[16] = biological target: Hepatocyte nuclear factor 3-beta (Homo sapiens) (UniProt Q9Y261); test: ATG_FoxA2_CIS: Attagene CIS-FACTORIAL HepG2 Assay for human Forkhead box A2 (FOXA2) (AID 2282942); settings: HepG2 cis-reporter transcription factor activity, 24 h; actives raise or lower the signal
Method in brief: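 Multiplexed cis-element reporter assay in transiently transfected HepG2. Twenty-four hours post-dosing, RNA was reverse-transcribed, amplified, FAM-labelled, HpaI-digested and separated by CE. Activity gain or loss relative to DMSO.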

[17] = ATG_FoxO_CIS: Attagene CIS-FACTORIAL HepG2 Assay for human Forkhead box O (FoxO) (AID 2282943); settings: HepG2 Attagene cis-reporter, FoxO element, mRNA; actives raise or lower the signal
Method in brief: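 Transfected HepG2 reporter cells exposed to test chemical for 24 h; reporter RNA measured by reverse transcription, PCR and fluorescent capillary electrophoresis; curves fitted for increases and decreases against DMSO.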

[18] = ATG_GATA_CIS: Attagene CIS-FACTORIAL HepG2 Assay for human GATA Binding Protein (AID 2282944); settings: HepG2 GATA cis-element reporter, Attagene multiplex mRNA; actives raise or lower the signal
Method in brief: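 Transient MRTU transfection, HepG2, 24 h compound exposure. Total RNA → oligo(dT) RT → PCR → 6-FAM primer extension → HpaI cut → CE. Bidirectional fit vs DMSO.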

[19] = ATG_GLI_CIS: Attagene CIS-FACTORIAL HepG2 Assay for human Zinc Finger Protein GLI1 (AID 2282945); settings: HepG2, Attagene cis-factorial reporter mRNA, GLI element; actives raise or lower the signal
Method in brief: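 Transiently transfected HepG2 cells report endogenous transcription factor activity via cis-element-driven reporter units. After 24 h compound exposure, reporter mRNA was measured by RT-PCR with capillary electrophoresis; bidirectional fitting against DMSO baseline.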

[20] = ATG_ERE_CIS: Attagene CIS-FACTORIAL HepG2 Assay for Estrogen Response Element (ERE) (AID 2282940); settings: HepG2 ERE cis-reporter, Attagene RNA transcript; actives raise or lower the signal
Method in brief: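 Transient MRTU transfection of human HepG2; cis-element promoters; 24 h dosing; total RNA → RT (oligo dT) → PCR → 6-FAM primer extension → HpaI digest → CE fluorescence. Bidirectional fit, DMSO baseline.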

Measured: outcome

Chain of CCAAT/enhancer-binding protein beta (Homo sapiens) (P17676 whole entry, looked up): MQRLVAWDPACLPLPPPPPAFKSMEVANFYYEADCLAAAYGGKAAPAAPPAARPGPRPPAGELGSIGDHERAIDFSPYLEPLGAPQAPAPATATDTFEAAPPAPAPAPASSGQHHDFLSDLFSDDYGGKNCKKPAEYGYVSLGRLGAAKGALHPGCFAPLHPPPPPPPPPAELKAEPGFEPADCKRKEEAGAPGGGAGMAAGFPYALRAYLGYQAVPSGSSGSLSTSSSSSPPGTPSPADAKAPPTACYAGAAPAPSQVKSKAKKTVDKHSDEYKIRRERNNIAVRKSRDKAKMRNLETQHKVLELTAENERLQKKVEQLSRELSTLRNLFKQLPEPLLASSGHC
Chain of Transcription factor E2F1 (Homo sapiens) (Q01094 whole entry, looked up): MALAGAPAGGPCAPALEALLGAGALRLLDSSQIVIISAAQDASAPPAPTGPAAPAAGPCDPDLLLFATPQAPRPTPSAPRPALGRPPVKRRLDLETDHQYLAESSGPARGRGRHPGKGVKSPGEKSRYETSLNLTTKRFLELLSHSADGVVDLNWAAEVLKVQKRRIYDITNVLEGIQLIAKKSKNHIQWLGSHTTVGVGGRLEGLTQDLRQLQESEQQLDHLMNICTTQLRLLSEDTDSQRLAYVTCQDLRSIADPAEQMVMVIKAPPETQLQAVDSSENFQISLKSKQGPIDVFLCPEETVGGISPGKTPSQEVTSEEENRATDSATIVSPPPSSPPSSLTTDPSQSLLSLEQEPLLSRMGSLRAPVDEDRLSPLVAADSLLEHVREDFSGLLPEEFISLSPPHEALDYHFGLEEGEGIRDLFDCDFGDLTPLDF
Chain of Hepatocyte nuclear factor 3-beta (Homo sapiens) (Q9Y261 whole entry, looked up): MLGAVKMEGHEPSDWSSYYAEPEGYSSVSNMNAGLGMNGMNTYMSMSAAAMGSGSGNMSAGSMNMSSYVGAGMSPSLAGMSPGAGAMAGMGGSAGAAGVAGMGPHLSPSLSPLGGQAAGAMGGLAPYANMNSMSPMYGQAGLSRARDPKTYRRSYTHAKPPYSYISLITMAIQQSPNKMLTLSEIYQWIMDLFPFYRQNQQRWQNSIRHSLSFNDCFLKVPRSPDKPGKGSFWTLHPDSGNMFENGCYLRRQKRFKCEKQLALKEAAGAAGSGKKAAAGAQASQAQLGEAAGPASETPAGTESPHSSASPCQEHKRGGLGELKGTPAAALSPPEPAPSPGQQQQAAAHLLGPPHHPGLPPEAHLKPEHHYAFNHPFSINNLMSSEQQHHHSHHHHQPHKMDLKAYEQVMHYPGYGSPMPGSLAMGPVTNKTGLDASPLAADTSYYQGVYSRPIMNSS
Chain of Retinoic acid receptor alpha (Homo sapiens) (P10276 whole entry, looked up): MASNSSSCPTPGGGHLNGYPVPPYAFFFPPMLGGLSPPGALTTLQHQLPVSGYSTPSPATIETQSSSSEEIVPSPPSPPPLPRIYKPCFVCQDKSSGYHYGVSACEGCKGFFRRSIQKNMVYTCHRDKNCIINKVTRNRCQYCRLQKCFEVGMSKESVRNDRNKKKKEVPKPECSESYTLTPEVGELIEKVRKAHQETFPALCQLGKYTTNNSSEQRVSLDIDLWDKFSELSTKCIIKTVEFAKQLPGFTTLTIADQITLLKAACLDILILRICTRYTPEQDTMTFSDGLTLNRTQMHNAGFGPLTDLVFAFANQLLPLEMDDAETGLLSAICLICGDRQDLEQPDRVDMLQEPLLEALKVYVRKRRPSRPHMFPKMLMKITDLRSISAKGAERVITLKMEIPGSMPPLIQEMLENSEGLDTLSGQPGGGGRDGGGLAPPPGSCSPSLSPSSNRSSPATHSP
Chain of Aryl hydrocarbon receptor (Homo sapiens) (P35869 whole entry, looked up): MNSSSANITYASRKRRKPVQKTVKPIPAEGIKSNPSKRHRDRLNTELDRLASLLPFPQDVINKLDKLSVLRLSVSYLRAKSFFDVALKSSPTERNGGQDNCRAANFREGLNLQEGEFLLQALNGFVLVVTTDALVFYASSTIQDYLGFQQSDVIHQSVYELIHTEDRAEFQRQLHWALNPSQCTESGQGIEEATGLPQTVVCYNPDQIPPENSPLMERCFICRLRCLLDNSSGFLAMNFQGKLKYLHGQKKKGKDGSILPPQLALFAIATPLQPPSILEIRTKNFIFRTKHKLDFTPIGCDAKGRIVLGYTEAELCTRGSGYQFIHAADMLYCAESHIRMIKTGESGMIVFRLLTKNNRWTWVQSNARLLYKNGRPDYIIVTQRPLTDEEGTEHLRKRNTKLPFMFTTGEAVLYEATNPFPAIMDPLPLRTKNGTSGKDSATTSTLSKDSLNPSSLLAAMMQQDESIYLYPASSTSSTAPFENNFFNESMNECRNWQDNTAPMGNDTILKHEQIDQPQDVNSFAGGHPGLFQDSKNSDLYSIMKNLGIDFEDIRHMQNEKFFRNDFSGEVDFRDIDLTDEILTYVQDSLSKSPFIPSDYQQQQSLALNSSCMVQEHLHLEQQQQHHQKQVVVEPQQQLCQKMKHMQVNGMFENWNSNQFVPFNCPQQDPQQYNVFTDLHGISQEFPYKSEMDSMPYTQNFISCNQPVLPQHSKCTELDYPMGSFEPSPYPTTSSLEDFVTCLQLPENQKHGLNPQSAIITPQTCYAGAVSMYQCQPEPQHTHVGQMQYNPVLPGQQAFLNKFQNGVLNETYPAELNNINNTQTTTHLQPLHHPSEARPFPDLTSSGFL

CCN(CC)CCOC(=O)c1ccc(N)cc1
inactive: [1] | [2] | [3] | [4] | [5] | [6] | [7] | [8] | [9] | [10] | [11] | [12] | [13] | [14] | [15] | [16] | [17] | [18] | [19]

CCOC(=O)c1ccccc1OC
inactive: [1] | [2] | [3] | [4] | [5] | [6] | [7] | [8] | [9] | [10] | [11] | [12] | [13] | [14] | [16] | [17] | [18] | [19]

CCCCCCOC(=O)CCCCC
inactive: [1] | [2] | [3] | [4] | [5] | [6] | [7] | [8] | [9] | [10] | [11] | [12] | [13] | [14] | [15] | [16] | [17] | [18] | [19]

Cc1cccc(C)c1[N+](=O)[O-]
inactive: [1] | [2] | [3] | [4] | [5] | [6] | [7] | [8] | [9] | [10] | [11] | [12] | [13] | [14] | [16] | [17] | [19]

CCCC[n+]1ccccc1
inactive: [1] | [2] | [3] | [4] | [5] | [6] | [7] | [8] | [9] | [10] | [11] | [12] | [13] | [14] | [15] | [16] | [17] | [18] | [19]

C=CC(C)(C)O
inactive: [1] | [2] | [3] | [4] | [5] | [6] | [7] | [8] | [10] | [11] | [12] | [13] | [14] | [20] | [15] | [16] | [17]

O=Cc1ccc(F)cc1
inactive: [1] | [2] | [3] | [4] | [5] | [6] | [7] | [8] | [10] | [11] | [12] | [13] | [14] | [20] | [15] | [16] | [17]

CCCC(=O)OCCC(C)CCC=C(C)C (stereo not given)
inactive: [1] | [2] | [3] | [4] | [5] | [6] | [7] | [8] | [9] | [10] | [11] | [12] | [13] | [14] | [15] | [16] | [17] | [18] | [19]
